Screening data: PubChem, National Center for Advancing Translational Sciences (NCATS)
BRCA1 expr act = increases BRCA1 expression; MCF7-BRCA1-FFLuc reporter, luminescence, 48 h; response scale: scaled: vehicle 0%, 10 µM genistein 100%; Potency, µM (doses to about 46.1 µM), most hits filed as activators; actives 1.1% (n = 380,000); AID 624202; further: nearly all actives have a fitted effect of over 80% in size
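Reporter cells (MCF7, BRCA1 promoter-firefly luciferase) received library compounds across a concentration series for 48 h. End-point luminescence was measured and concentration-effect curves derived after normalization.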
A549 viability = kills or reduces viability of A549 cells in Nrf2 counter-screen; A549 ARE-Fluc cells, CellTiter-Fluor viability, 18-24 h; Potency, µM (doses to about 46 µM), usual class: inhibitors; actives 0.16% (n = 390,000); AID 504648
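Cytotoxicity counterscreen: CellTiter-Fluor fluorescence was measured in A549 ARE_Fluc cells after 18-24 h of compound exposure in a concentration series. The subsequent BugLite luminescent read reports ARE-luciferase activity.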
IL2 activator = IL-2 activation; activation, % (series mostly up to about 46 µM); actives 0.065% (n = 360,000); IL-2 activation reporter assay, cell-based qHTS; stimulated with anti-CD3/CD4/CD28 beads; in transgenic mouse T cells; in the data active means activation above about 50%; inconclusive means mostly about 30% to 49%
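EGFP and DsRed fluorescence is measured by plate cytometry in unstimulated transgenic mouse T cells exposed to compound for 60 minutes, then stimulated 18 hours at 37 degrees C with anti-CD3/anti-CD4 beads plus anti-CD28.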
Nrf2 ARE act = Nrf2 pathway activation; AID 624171; Potency, µM (doses to about 46.1 µM), usual class: activators; AREc32 ARE-luciferase reporter (MCF7-derived line), luminescence, 24 h; actives 0.31% (n = 410,000); further: nearly all actives have a fitted effect of over 65% in size
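Luminescent ARE reporter assay in AREc32_Fluc cells: overnight plating at 37 deg C, 24 hr compound incubation, Steady-Glo added, 30 min RT before reading.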
p53 reactivation = restores transcriptional activity of mutant p53; H1299 p53-A138V BP100-luciferase reporter, luminescence, 24 h; Potency, µM (doses to about 92.2 µM), most hits filed as activators; actives 0.063% (n = 320,000); AID 504706; further: nearly all actives have a fitted effect of over 45% in size
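H1299 (p53-null), stable ts p53-A138V + BP100-Luc; 1000 cells/well, Opti-MEM/10% FBS; cpd 4 pt, 1:5; 24 h, 37 deg C, 5% CO2; detection reagent 10 min RT; luminescence.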
Nrf2 inh = Nrf2 pathway inhibition; A549 ARE-Fluc reporter, luciferase luminescence, 18-24 h; Potency, µM (top dose mostly 46 µM), hits mostly inhibitors; actives 2.1% (n = 360,000); further: nearly all actives have a fitted effect of over 60% in size
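Concentration-response testing used A549 ARE_Fluc cells at 5000 cells/well. Following an 18-24 h compound incubation, viability was read by fluorescence (Ex 405/Em 525) and luciferase output by luminescence.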
Large screens that a line does not name were inactive. This is a sample that favours compounds with a hit; in the whole collection about 3.2% have one here. Unless noted, the call rests on the fitted dose curve; in most records, active means well fitted curve in the direction sought with a large enough effect; inconclusive means small, poorly fitted or top-dose-only effect, or another doubt; inactive means no such curve, though single readings can be large; an effect the other way counts as inactive or inconclusive.

O=C(Nc1nc2ccccc2s1)NC1CCCCC1	BRCA1 expr act inconclusive, Nrf2 inh inconclusive
Cc1ccc(O)c(NC(=S)NC(=O)C(C)C)c1	BRCA1 expr act inconclusive
O=C(c1ccccc1O)N(Cc1ccco1)Cc1ccco1	none (no result: BRCA1 expr act, IL2 activator, Nrf2 ARE act, p53 reactivation)
CC(=O)Nc1ccc(Oc2sc(C(=O)c3ccccc3)c(N)c2C#N)cc1	A549 viability inconclusive, Nrf2 ARE act 8.9µM (no result: Nrf2 inh)
Cc1cccc(C(=O)Nc2nc3ccc(S(C)(=O)=O)cc3s2)c1	BRCA1 expr act 3.2µM, p53 reactivation inconclusive, Nrf2 inh inconclusive
CCC(C)(C)c1ccc(OCCCC[n+]2cccc(C)c2C)c(C(C)(C)CC)c1	A549 viability 11.6µM, Nrf2 inh 5.8µM
Cc1ccc(O)c(NC(=S)NC(=O)CC(C)C)c1	BRCA1 expr act 13µM, p53 reactivation inconclusive
O=C(/C=C/c1ccccc1)NC(=S)Nc1ccccc1O	BRCA1 expr act inconclusive, p53 reactivation inconclusive
Cc1[nH]c2ccccc2c1/C=C/c1cc[n+](C)cc1	A549 viability 8.2µM, IL2 activator 192, Nrf2 inh 2.1µM
CC(C)(C)NC(=O)NC(=O)CN1CCN(c2ccccc2)CC1	none
Cc1ccc(OCC(=O)NNc2c3ccccc3nc3ccccc23)cc1	A549 viability inconclusive, Nrf2 inh 18µM
CC(C)c1ccc(NC(=O)CCS(=O)(=O)c2ccc(Br)s2)cc1	Nrf2 inh 26µM (no result: BRCA1 expr act, IL2 activator, p53 reactivation)
CCOC(=O)c1c(NC(=O)/C=C/C(=O)O)sc(C)c1-c1ccc(C(C)(C)C)cc1	Nrf2 ARE act inconclusive, Nrf2 inh inconclusive
CCCC(CCC)C(=O)Nc1cccc(-c2nc3cccnc3s2)c1C	Nrf2 inh inconclusive (no result: BRCA1 expr act, IL2 activator, p53 reactivation)
CCC1C/C(=C\c2cc(OC)c(OC)cc2OC)C(=O)/C(=C/c2cc(OC)c(OC)cc2OC)C1 (stereo unspecified)	A549 viability inconclusive, Nrf2 inh 18.4µM
CC(=O)Nc1ccc(Oc2ccccc2)cc1	none
Cc1ccc(NS(=O)(=O)c2ccc(Cl)c(C(=O)Nc3ccccc3-c3nc4ccccc4[nH]3)c2)cc1C	Nrf2 inh 23µM
Cc1c(Cl)cccc1NC(=O)COC(=O)c1c2c(nc3ccccc13)CCN(Cc1ccccc1)C2	A549 viability inconclusive, Nrf2 inh 21µM
O=C(/C=C/c1ccc([N+](=O)[O-])cc1)c1ccco1	none
c1ccc(Cn2c(-c3ccccc3)c[n+]3c2SCCC3)cc1	Nrf2 inh 8.2µM
CCc1c(C)nc2ncnn2c1N1CCCC(C(=O)Nc2cc(F)ccc2C)C1 (stereo unspecified)	none (no result: Nrf2 inh)
Cc1sc(NC(=O)/C=C/C(=O)O)c(C(N)=O)c1-c1ccc(C(C)(C)C)cc1	Nrf2 ARE act 13µM
CCOC(=O)c1c(C)nc2sc3c(=O)n(-c4ccc(C(C)=O)cc4)cnc3c2c1-c1ccc(Cl)cc1	Nrf2 inh 23µM
Cc1cc(=O)[nH]c2nnc(SCCC(C)C)n12	none (no result: BRCA1 expr act, IL2 activator, p53 reactivation, Nrf2 inh)
CCOC(=O)c1ccc(N=NN(C)C)cc1	BRCA1 expr act 13µM, Nrf2 inh inconclusive
COc1ccc(OCc2n(CC(=O)OC3CC(C)CCC3C(C)C)c3ccccc3[n+]2C)cc1 (stereo unspecified)	A549 viability inconclusive, Nrf2 inh inconclusive
Cc1ccc([N+](=O)[O-])cc1-c1ccc(/C=N/NC(=O)CN2CCOCC2)o1	Nrf2 ARE act 13µM
COc1ccccc1/C=C/c1cnccn1	none (no result: A549 viability, IL2 activator, Nrf2 ARE act, p53 reactivation, Nrf2 inh)
COCC1CCN(C(=O)c2ccc3oc(CCCc4ccccc4)nc3c2)C1 (stereo unspecified)	none
NC(=O)c1ccc(NC(=O)C2CCCO2)cc1 (stereo unspecified)	none
Cc1nn2c3c(cnc2c1-c1ccccc1)C(=O)CCC3	BRCA1 expr act 13µM
